Screening results from PubChem BioAssay.
An excerpt weighted towards active compounds, which were near 7.5% of everything screened.
VP16 counter: VP16 counterscreen qHTS for inhibitors of ROR gamma transcriptional activity. Drosophila S2 Gal4-VP16 UAS-luciferase, luminescence, 20 h. Potency, µM (series often up to 53.6 µM), for the others: at the highest dose activity, negative = inhibition, usual class: inhibitors. 310,000 compounds, 3.5% hits;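 also: Gal4-VP16 expression switched on by copper sulfate through the metallothionein promoter; potency is read from the fitted curve at half-maximal effect; nearly all actives have a fitted effect of over 50% in size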
ELG1 DNA repair: qHTS screen for small molecules that inhibit ELG1-dependent DNA repair in human embryonic kidney (HEK293T) cells expressing luciferase-tagged ELG1 | HEK293T ELG1-luciferase reporter, luminescence, 16 h; DNA damage induced by 5-fluorouridine | Potency, µM (doses to about 46.1 µM), without a hit: top-dose activity change, negative = inhibition, most hits filed as inhibitors | 330,000 compounds, 2.3% hits; also: potency is read from the fitted curve at half-maximal effect; nearly all actives have a fitted effect of over 55% in size
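5-Fluorouridine DNA damage + compound/DMSO, 2,000 cells/well, 16 h, 37 °C/5% CO2. ONE-Glo, 30 min RT, luminescence. Readout = decrease in reporter signal.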
RORg inh: qHTS for inhibitors of ROR gamma transcriptional activity; Drosophila S2 Gal4-RORgamma UAS-luciferase reporter, 20 h; AID 2551, 2010; 310,000 compounds, 5.4% hits; Potency, µM (highest dose often 53.6 µM), for inactives: at the highest dose activity change, negative = inhibition, actives largely listed as inhibitors; also: potency is read from the fitted curve at half-maximal effect; nearly all actives have a fitted effect of over 60% in size
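Luciferase reporter read in Schneider cells carrying Gal4-RORγ (mouse) and UAS-Photinus luciferase; cells given compound 1 h before 700 uM copper sulfate induction, then incubated 20 h at ambient temperature.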
TSHR antag: Antagonists of the Thyroid Stimulating Hormone Receptor: HTS campaign; Thyrotropin receptor (Homo sapiens), P16473; TSHR-expressing cells, TSH-stimulated cAMP HTRF, 2 h; active compounds read low; activity change, negative = inhibition, % at 11.5 µM; 330,000 compounds, 0.2% hits;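 active = activity change below a set negative limit, meaning inhibition stronger than a set level, cut at about -70% in these data; inconclusive = activity change between two set negative limits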
Target sequence (P16473 whole entry, looked up): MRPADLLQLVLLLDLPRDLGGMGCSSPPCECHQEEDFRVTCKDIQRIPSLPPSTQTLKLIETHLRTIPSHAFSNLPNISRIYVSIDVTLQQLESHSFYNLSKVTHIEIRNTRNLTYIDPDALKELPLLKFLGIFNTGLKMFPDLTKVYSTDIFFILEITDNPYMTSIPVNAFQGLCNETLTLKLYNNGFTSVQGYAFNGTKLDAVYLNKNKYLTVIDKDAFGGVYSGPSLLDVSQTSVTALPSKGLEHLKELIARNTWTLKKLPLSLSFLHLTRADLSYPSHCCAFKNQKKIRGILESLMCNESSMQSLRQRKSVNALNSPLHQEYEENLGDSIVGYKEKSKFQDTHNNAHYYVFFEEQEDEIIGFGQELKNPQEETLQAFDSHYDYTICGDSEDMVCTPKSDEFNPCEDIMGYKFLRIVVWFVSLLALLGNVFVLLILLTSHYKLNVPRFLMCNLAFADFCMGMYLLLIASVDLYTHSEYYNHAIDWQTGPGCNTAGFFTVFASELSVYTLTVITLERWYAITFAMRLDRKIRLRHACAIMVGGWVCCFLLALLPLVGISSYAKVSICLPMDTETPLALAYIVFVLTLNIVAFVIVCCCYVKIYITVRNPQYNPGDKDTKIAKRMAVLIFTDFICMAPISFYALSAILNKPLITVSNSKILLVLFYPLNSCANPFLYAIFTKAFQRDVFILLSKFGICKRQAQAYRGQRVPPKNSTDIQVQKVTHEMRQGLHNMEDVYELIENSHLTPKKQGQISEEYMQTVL
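TSHR-expressing cells, 200/well, pre-treated with compound, then stimulated with EC80 TSH (4nM final) for 2 hours at 37 deg C. cAMP measured by competitive HTRF: anti-cAMP cryptate antibody in lysis buffer plus cAMP-d2, read after 30 minutes at room temperature.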
B2AR arrestin: qHTS assay of beta-arrestin-biased ligands of beta2-adrenergic receptor; Potency, µM (top dose mostly 46.1 µM), without a hit: at the highest dose activation, hits mostly activators; Beta-2 adrenergic receptor (Homo sapiens), P07550; beta-arrestin recruitment to beta2AR, cell-based reporter; 330,000 compounds, 0.02% hits; AID 492947, 2010;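 also: potency is read from the fitted curve at half-maximal effect; 0% = DMSO controls and full agonism = EC100 isoproterenol or metaproterenol; nearly all actives have a fitted effect of over 65% in size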
The depositor's hits bear a star; ? = inconclusive; . = not tested or not shown; [ ] = dose if it differs, or a comment. Unless noted, calls follow the shape of the dose curve; as a rule, active = well fitted curve in the direction sought with a large enough effect; inconclusive = small, poorly fitted or top-dose-only effect, or another doubt; inactive = no such curve, though single readings can be large; an effect the other way counts as inactive or inconclusive. Unless noted, % is scaled to controls: 0 for no effect and ±100 for the full control effect.

SMILES | VP16 counter | ELG1 DNA repair | RORg inh | TSHR antag | B2AR arrestin
COc1ccc(CN2C(=O)C(Cc3ccccc3)Nc3ncnc(N4CCc5ccccc5C4)c32)cc1 (stereo unspecified) | . | ? | . | -5 | 0%
COc1ccc(OC)c(N(/C(N)=N/c2nc(C)cc(C)n2)S(=O)(=O)c2ccc(NC(C)=O)cc2)c1 | -8% | 4% | 3% | -3 | 0%
CCOC(=O)CSc1nc(N2CCOCC2)c2c(c1C#N)CC(C)(C)OC2 | -4% | 2.1µM* | 4% | -3 | -1%
COc1ccc(/C(C)=N/NC(=S)NCCc2ccccc2)cc1 | 1.1µM* | ? | 0.28µM* | 10 | ?
O=C(NCc1cccnc1)/C(=C/c1ccc(-c2cccc(Cl)c2)o1)S(=O)(=O)c1ccccc1 | ? | ? | 11µM* | -10 | 0%
COCCCNC(=O)c1c(N)n(-c2cccc(S(N)(=O)=O)c2)c2nc3ccccc3nc12 | -6% | 12µM* | -13% | -1 | 0%
CCCCNC(=S)NNC(=O)c1sccc1C | -22% | 3% | 1.4µM* | 9 | 0%
COc1cc(C(=O)N2CCN(S(=O)(=O)c3ccc(C)cc3C)CC2)ccc1OCC(=O)N1CCOCC1 | . | 2.3µM* | . | 8 | 0%
CC(=O)Nc1ccc(NC(=O)C(C)c2cccc(C(=O)c3ccccc3)c2)cc1 (stereo unspecified) | 5% | -25% | 1% | 7 | 0%
CCC(C)c1ccc(NC(=O)c2ccco2)cc1 (stereo unspecified) | 7.9µM* | ? | 20µM* | -2 | -1%
Cc1ccc(S(=O)(=O)c2ncccc2[N+](=O)[O-])cc1 | 5.6µM* | ? | 5.6µM* | 2 | 0%
COc1cc(/C=N/NC(=S)NCCN2CCOCC2)cc(OC)c1OC | ? | -5% | ? | 18 | -1%
CCOCc1c(C(=O)Nc2ccc3nc(N4CCOCC4)sc3c2)oc2ccccc12 | . | 12µM* | . | -19 | 0%
NNC(=O)c1oc2nc(-c3ccc(Cl)cc3)cc(-c3ccccc3)c2c1N | 4% | 16µM* | -22% | -18 | -1%
Cc1nn(-c2ccccc2)c2c1C(c1ccc([N+](=O)[O-])cc1)N1C(=N2)C(=O)Nc2ccccc21 (stereo unspecified) | -18% | 23µM* | ? | -6 | 1%
Cn1ccnc1SCC(=O)Nc1cccc2ccccc12 | 7% | ? | -1% | 4 | 6%
O=C1CC(C(=O)N2CCN(c3ccccc3)CC2)CN1Cc1ccccc1 (stereo unspecified) | . | -3% | . | . | 0%
CCOC(=O)c1ccc2nc(NC(C)=O)sc2c1 | 5% | ? | ? | 3 | 0%
O=C(Nc1ccc(-c2nc3ccccc3o2)cc1)c1ccc(N2CCOCC2)c([N+](=O)[O-])c1 | 10µM* | ? | ? | -3 | -1%
COC(=O)C/C=C\[C@@H](C)[C@@H](/C=N\O[C@@H](C)c1cc(-c2c(C)cc(C)cc2C)no1)OC | -10%[10 µM] | . | -1%[10 µM] | . | .
CC1Cc2c(-c3ccccc3)nc3c(c2CO1)CN(CCOc1ccccc1)CC3 (stereo unspecified) | -2%[10 µM] | . | 5%[10 µM] | . | .
CCCc1nc2ccc(NC(=O)c3ccco3)cc2c(=O)n1Cc1ccccc1Cl | -5% | 18µM* | ? | -18 | 0%
COc1ccc(C2/C=C\CN(C(=O)C3CCCCC3)C(Cc3ccccc3)C(=O)N2Cc2ccc(F)cc2)cc1 (stereo unspecified) | -11% | . | 13% | . | .
COc1ccc(NC(=S)Nc2ccc3nsnc3c2)cc1 | 5.6µM* | -17% | 10µM* | 12 | 5%
CCOc1cc(CNc2ccc(N(C)C)cc2)cc(Br)c1OCC(=O)NC(C)(C)C | -12% | ? | 10µM* | -76* | 0%
SMILES | VP16 counter | ELG1 DNA repair | RORg inh | TSHR antag | B2AR arrestin
COc1cccc(C2CC(c3c(-c4ccccc4)c4cc(Cl)ccc4[nH]c3=O)=NN2S(C)(=O)=O)c1OC (stereo unspecified) | ? | 23µM* | -19% | -30 | 0%
COc1ccc([N+](=O)[O-])cc1N(CC1CO1)S(=O)(=O)c1ccc(C)cc1 (stereo unspecified) | -7% | ? | ? | -9 | 0%
O=C(Nc1cccc(C(=O)NC2CC2)c1)c1ccc(Cl)c(S(=O)(=O)N2CCOCC2)c1 | . | 13µM* | . | -2 | 3%
CC(C)Cc1nc2oc3c(NCC(C)O)ncnc3c2c2c1CCCC2 (stereo unspecified) | -11% | 15µM* | 19% | -15 | 0%
COC(=O)C1CCCCN1C(=O)c1cc(COc2cccc3cccnc23)on1 (stereo unspecified) | 4% | -4% | 40% | -2 | -1%
Cc1cc(C(=O)N/N=C/c2ccc(OCc3ccccc3)cc2)c(C)o1 | -16% | 4% | ? | -3 | 0%
COc1cc(OC)cc(C(=O)NCC(=O)NC(C)c2ccccc2)c1 (stereo unspecified) | -19% | ? | 8% | -7 | 0%
O=C(Oc1cccc(Nc2ncnc3ccccc23)c1)c1cccnc1 | -7% | 9% | 0% | -19 | 0%
O=[N+]([O-])c1ccc(-n2nnnc2-c2ccccc2)cc1 | 8% | 1% | -5% | 6 | -1%
CCCCCC/C=C/c1ccc(OC)c(C2C3C=CCC(C)C3C(=O)N2Cc2ccccc2)c1 (stereo unspecified) | 4% | . | -8% | . | .
C=CC[C@@H](Cc1ccc(F)cc1)C(=O)OC[C@H]1CCCN1C(=O)[C@@H](CC=C)CC(=O)N[C@H](CO)Cc1ccccc1 | . | ? | . | -14 | 0%
O=C(COc1ccc([N+](=O)[O-])cc1)NN=C1CCCC1 | -3% | 0% | -18% | 32 | 0%
Cn1c(/C=C/c2ccccc2)nc2ccccc21 | 7.1µM* | ? | 10µM* | 0 | -1%
COc1ccccc1Nc1nc(NCc2ccco2)c2ccccc2n1 | ? | 21µM* | 12% | -10 | 0%
COc1ccc(-c2n[nH]c(=S)n2-c2ccc3c(c2)OCCO3)cc1 | ? | ? | 2.8µM* | -23 | 0%
Cc1ccc(NC(=O)N2CCN(C(=O)c3ccco3)CC2)cc1Cl | 19% | 0% | ? | 18 | 0%
Cc1sc(NC(=O)/C=C/c2ccc3c(c2)OCO3)nc1-c1ccccc1 | -11% | 8.2µM* | 10% | ? | 0%
Cc1ccc(Cl)cc1Nc1nc(-c2sc(NC(=O)c3cccc(Cl)c3)nc2C)cs1 | -10% | 14% | ? | 6 | 1%
COCCn1c(=O)[nH]c2cc(C(=O)N3CCN(c4cccc(C(F)(F)F)c4)CC3)ccc2c1=O | ? | ? | ? | -9 | 0%
Cc1occc1C(=O)N/N=C/C=C/c1ccccc1[N+](=O)[O-] | ? | 3% | 11µM* | -7 | 0%
NNc1nc2c(F)cccc2s1 | ? | ? | 16µM* | -3 | -1%
COc1ccccc1NC(=O)C(C)OC(=O)CC1CCCCC1 (stereo unspecified) | . | 23% | . | 17 | 0%
COC(=O)c1ccc(CSc2ccc3nnc(-c4ccccn4)n3n2)o1 | ? | 2% | 11µM* | 4 | 0%
Fc1ccc(CNC(=S)Nc2cccc(Cl)c2)cc1 | 11µM* | 10% | 5.6µM* | -11 | -2%
COc1cc(Br)cc(/C=N/NC(=O)Cc2ccc(C(F)(F)F)cc2[N+](=O)[O-])c1O | 0.35µM* | -8% | 0.14µM* | 1 | 0%
COc1ccccc1CN1CCC(n2nccc2NC(=O)CCCc2ccccc2)CC1 | 6% | ? | 11% | -3 | 0%
COc1cccc(C2=Nn3c(nnc3-c3cc(OC)ccc3OC)SC2)c1 | -5% | . | 23% | . | .
